The nature of assay [1]: qHTS profiling for inhibitors of Plasmodium falciparum proliferation (AID 504749). Also: nearly all actives have a fitted effect of over 60% in size.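 As to activity, negative = inhibition: 0% = DMSO vehicle and full inhibition = artemisinin control.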 The following applies: P. falciparum in erythrocytes, SYBR Green DNA, 72 h. A digest of the protocol:
(§1)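 SYBR Green fluorescence (ex 485 nm, em 535 nm) reports parasite DNA after 72 h compound exposure of infected red cells at 0.3% parasitemia, 2.5% hematocrit; signal normalized to 0.29 uM artemisinin and vehicle wells.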
Background: qHTS replaces the single test concentration by a dilution series.

Assay [2] deals with 3D7. The description is as above. The note with it: P. falciparum in erythrocytes, SYBR Green DNA, 72 h; series mostly up to 28.7 µM. A digest of the protocol:
as §1

In assay [3] the test system is 7G8. The assay is described as above. The following applies: P. falciparum in erythrocytes, SYBR Green DNA, 72 h; series mostly up to 28.7 µM. A digest of the protocol:
as §1

In assay [4] the test system is AA1029. Described as above. The note with it: P. falciparum in erythrocytes, SYBR Green DNA, 72 h; series mostly up to 28.7 µM. A digest of the protocol: as §1
Assay [5] deals with AS120. The description is as above. The following applies: P. falciparum in erythrocytes, SYBR Green DNA, 72 h; series mostly up to 28.7 µM. The gist of the method:
as §1

Assay [6] relates to ATS189. The assay is described as above. The note with it: P. falciparum in erythrocytes, SYBR Green DNA, 72 h; series mostly up to 28.7 µM. A digest of the protocol:
as §1

For assay [7], the system named is ATS95. The assay is described as above. The note with it: P. falciparum in erythrocytes, SYBR Green DNA, 72 h; series mostly up to 28.7 µM. A digest of the protocol: as §1
The test system of assay [8] is C2A. Described as above. The note with it: P. falciparum in erythrocytes, SYBR Green DNA, 72 h; series mostly up to 28.7 µM. The gist of the method: as §1
Assay [9] concerns CP185. The assay is described as above. The following applies: P. falciparum in erythrocytes, SYBR Green DNA, 72 h; series mostly up to 28.7 µM. The gist of the method: as §1
Assay [10] relates to CP191. The assay is described as above. The following applies: P. falciparum in erythrocytes, SYBR Green DNA, 72 h; series mostly up to 28.7 µM. A digest of the protocol: as §1
Assay [11] deals with CP192. The description is as above. The following applies: P. falciparum in erythrocytes, SYBR Green DNA, 72 h; series mostly up to 28.7 µM. A digest of the protocol:
as §1

Assay [12] relates to CP194. The description is as above. The following applies: P. falciparum in erythrocytes, SYBR Green DNA, 72 h; series mostly up to 28.7 µM. A digest of the protocol: as §1
Assay [13] has as its system CP201. The description is as above. The following applies: P. falciparum in erythrocytes, SYBR Green DNA, 72 h; series mostly up to 28.7 µM. A digest of the protocol:
as §1

Assay [14] deals with CP203. Described as above. The note with it: P. falciparum in erythrocytes, SYBR Green DNA, 72 h; series mostly up to 28.7 µM. The gist of the method:
as §1

Assay [15] relates to CP211. The description is as above. The following applies: P. falciparum in erythrocytes, SYBR Green DNA, 72 h; series mostly up to 28.7 µM. The gist of the method: as §1
Assay [16] deals with CP215. The description is as above. The following applies: P. falciparum in erythrocytes, SYBR Green DNA, 72 h; series mostly up to 28.7 µM. The gist of the method:
as §1

Assay [17] deals with CP217. Described as above. The note with it: P. falciparum in erythrocytes, SYBR Green DNA, 72 h; series mostly up to 28.7 µM. The gist of the method: as §1
Assay [18] deals with CP237. Described as above. The following applies: P. falciparum in erythrocytes, SYBR Green DNA, 72 h; series mostly up to 28.7 µM. A digest of the protocol: as §1
The mark [19] stands for this setting: at 12.8 µM (top of the series), parasite line A.
The mark [20] stands for this setting: at 12.8 µM (top of the series), parasite line B.
Where [21] appears, read: at 28.7 µM (top of the series), parasite line A.
Where [22] appears, read: at 28.7 µM (top of the series), parasite line B.

Inconclusive results are not listed. Unmarked numbers belong to inactive results. The source made the active and inactive calls. Calls follow the shape of the dose curve; as a rule, active = well fitted inhibition curve with a large enough effect; inconclusive = small, poorly fitted or top-dose-only effect; inactive = flat fitted curve, though single readings scatter.

This passage reports activity, negative = inhibition and Potency results from PubChem BioAssay (NCATS).
Potency is read from the fitted curve at half-maximal effect.

Turning to `O=C1c2ccccc2C(=O)C1c1ccccc1`, the activity, negative = inhibition in assay [1] (setting [19]) was 17.2%; in assay [1] (setting [20]) it was 11.5%. The Potency entry in assay [2], in assay [3], in [4], in [5], in [6] and in assay [7] was “inactive” throughout. For the same molecule, the Potency entry in [8], in assay [9], in assay [10], in assay [11], in assay [12] and in assay [13] was “inactive” in each case. Besides, the Potency result in assay [14], in assay [15], in [16], in [17] and in assay [18] was “inactive” each time.
In the case of `NCCCC[C@H](N[C@@H](CCc1ccccc1)C(=O)O)C(=O)N1CCC[C@H]1C(=O)O`, the activity, negative = inhibition in assay [1] (setting [19]) is 2.09%; in assay [1] (setting [20]), 0.712%. The Potency result in assay [2], in assay [3], in assay [4], in assay [5], in assay [6] and in [7] was “inactive” throughout. Also, the Potency result in assay [8], in [9], in assay [10], in [11], in assay [12] and in assay [13] was “inactive” each time. Moreover, the Potency result in assay [14], in assay [15], in assay [16], in [17] and in [18] was “inactive” throughout.
Consider `C[C@]12CCC(=O)C=C1CC[C@H]1[C@@H]3CC[C@](O)(C(=O)CO)[C@@]3(C)C[C@H](O)[C@@]12F`, for which the activity, negative = inhibition in assay [1] (setting [21]) is 4.53%; in [1] (setting [22]) it was 9.81%. Also, the Potency entry in assay [2], in assay [3], in [4], in assay [5], in assay [6] and in assay [7] was “inactive” each time. The Potency entry in assay [8], in assay [9], in assay [10], in assay [11], in assay [12] and in assay [13] was “inactive” throughout. The Potency entry in assay [14], in assay [15], in assay [16], in assay [17] and in [18] was “inactive” throughout.
On to `CCCCCC=CCC=CCCCCCCCC(=O)OCC`, for which the activity, negative = inhibition in assay [1] (setting [21]) is 1.14%; in assay [1] (setting [22]) it was 2.81%. Further, the Potency entry in assay [2], in [3], in assay [4], in assay [5], in [6] and in assay [7] was “inactive” throughout. Moreover, the Potency entry in assay [8], in assay [9], in assay [10], in [11], in assay [12] and in assay [13] was “inactive” in each case. Further, the Potency result in assay [14], in [15], in [16], in [17] and in assay [18] was “inactive” throughout.
On to `CCC(C(=O)OCCN(CC)CC)c1ccccc1` (configuration not stated), for which the activity, negative = inhibition in [1] (setting [21]) was -4.21%; in [1] (setting [22]), 8.52%. Further, the Potency result in [2], in assay [3], in assay [4], in assay [5], in assay [6] and in assay [7] was “inactive” throughout. The Potency entry in [8], in assay [9], in assay [10], in assay [11], in [12] and in assay [13] was “inactive” throughout. The Potency entry in [14], in assay [15], in assay [16], in assay [17] and in [18] was “inactive” each time.
For `NCCC(O)(P(=O)(O)O)P(=O)(O)O`, the activity, negative = inhibition in assay [1] (setting [21]) was 4.48%; in [1] (setting [22]), -11.5%. In addition, the Potency result in assay [2], in [3], in assay [4], in [5], in [6] and in assay [7] was “inactive” throughout. Further, the Potency entry in assay [8], in [9], in assay [10], in [11], in [12] and in assay [13] was “inactive” throughout. The Potency entry in assay [14], in assay [15], in assay [16], in assay [17] and in assay [18] was “inactive” each time.
As for `OCc1ccccc1O`, the activity, negative = inhibition in [1] (setting [21]) was 6.96%; in assay [1] (setting [22]) it was 8.72%. Also, the Potency result in assay [2], in assay [3], in [4], in [5], in [6] and in [7] was “inactive” in each case. Further, the Potency result in [8], in assay [9], in assay [10], in assay [11], in assay [12] and in [13] was “inactive” each time. For the same molecule, the Potency entry in assay [14], in [15], in [16], in [17] and in assay [18] was “inactive” each time.
`CCC(=O)c1c(O)cc(O)cc1O`: the activity, negative = inhibition is -1.33% in assay [1] (setting [21]) and 0.647% in [1] (setting [22]). In addition, the Potency entry in [2], in assay [3], in [4], in assay [5], in assay [6] and in assay [7] was “inactive” in each case. Moreover, the Potency result in [8], in assay [9], in assay [10], in [11], in assay [12] and in assay [13] was “inactive” each time. For the same molecule, the Potency entry in assay [14], in assay [15], in assay [16], in [17] and in assay [18] was “inactive” in each case.
`CCOc1ccc2nc3cc(N)ccc3c(N)c2c1`: the Potency in assay [1] (parasite line A) is 7.94 µM (active); in assay [1] (parasite line B), 5.01 µM (active); in [2], 11.2 µM (active); in assay [3], 1.78 µM (active); in assay [4], 7.94 µM (active); in [5], 8.91 µM (active). In addition, the Potency was 7.08 µM (active) in assay [6]; 10 µM (active) in [7]; 6.31 µM (active) in assay [8]; 5.01 µM (active) in assay [9]; 5.01 µM (active) in assay [10]; 9.53 µM (active) in [11]. For the same molecule, the Potency in assay [12] is 15.1 µM (active); in [13] it was 12 µM (active); in assay [14] it was 16.9 µM (active); in [16], 9.53 µM (active); in assay [17], 7.08 µM (active); in assay [18], 4.47 µM (active).
With `CN(C)/N=N/c1nc[nH]c1C(N)=O`, the activity, negative = inhibition in assay [1] (setting [21]) is 8.05%; in assay [1] (setting [22]) it was 1.17%. Also, the Potency result in assay [2], in assay [3], in assay [4], in assay [5], in assay [6] and in [7] was “inactive” in each case. In addition, the Potency entry in [8], in assay [9], in assay [10], in assay [11], in [12] and in [13] was “inactive” throughout. Further, the Potency entry in assay [14], in assay [15], in assay [16], in [17] and in assay [18] was “inactive” each time.
For the molecule `CN=C(NC#N)NCCSCc1csc(N=C(N)N)n1`, the activity, negative = inhibition in assay [1] (setting [21]) was 2.51%; in assay [1] (setting [22]) it was -0.371%. Moreover, the Potency entry in [2], in assay [3], in assay [4], in [5], in [6] and in assay [7] was “inactive” each time. Further, the Potency entry in [8], in [9], in assay [10], in assay [11], in assay [12] and in [13] was “inactive” in each case. For the same molecule, the Potency entry in assay [15], in assay [16], in assay [17] and in [18] was “inactive” throughout.
